Most compounds without a hit are left out; they make up all but 14% or so of the library.
Marburg entry inh: Marburg virus entry inhibition. Marburg virus pseudotyped entry inhibition, cell reporter. Potency, µM (top dose mostly 37.8 µM), usual class: inhibitors. 1.8% of 300,000 active; calls by dose curve; tested in HEK293 cells
LASV entry inh: blocks Lassa virus binding to or entry into cells; Lassa virus pseudotype entry inhibition, cell reporter; Potency, µM (highest dose often 37.9 µM), usual class: inhibitors; 1.2% of 300,000 active; AID 540256; calls by dose curve; tested in HEK293 cells; further: nearly all actives have a fitted effect of over 50% in size
Pf growth 48h: P. falciparum growth inhibition at 48 hours (one generation). P. falciparum luciferase growth in erythrocytes, 48 h. Potency, µM (doses to about 28.7 µM), hits mostly inhibitors. AID 504832. 5.9% of 310,000 active
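Erythrocytes infected with P. falciparum carrying an integrated firefly luciferase reporter (2% hematocrit, 0.1% parasitemia final) were exposed to compounds in RPMI 1640 with 0.5% Albumax at 37 C, 5% CO2. Growth inhibition was scored as reduced luminescence.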
HCMV antiviral: blocks human cytomegalovirus replication. 4.5% of 410,000 active. AID 1259415. HFF cells, HCMV-luciferase reporter, 72 h; stronger effect = lower value. activity change, negative = inhibition, % at 57.5 µM; in the data active means activity change below about -60%; inconclusive means no clear call, values can overlap the other calls; inactive means above about -39%
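Human foreskin fibroblasts infected with luciferase-reporter HCMV at MOI 1 PFU/cell, compounds at two doses. Luciferase measured 72 h post infection; normalized to buffer-only basal and Salinomycin (10uM) controls.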
HCV inh: HCV inhibition; Huh7.5.1 HCVcc-Cre infection, luciferase reporter, 44 h; 3.4% of 340,000 active; Potency, µM (series often up to 41.8 µM), hits mostly inhibitors
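Seed cells (1,000/well) for 4 h; treat with compound and infect with HCVcc-Cre, moi about 0.5. Incubate 44 h, then detect luciferase activity.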
Pf growth 96h: P. falciparum growth inhibition at 96 hours; 6.9% of 320,000 active; Potency, µM (titrated, usually from 28.7 µM), usual class: inhibitors; P. falciparum luciferase reporter growth, 96 h
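Two-generation exposure (96 h) targets delayed-death phenotype. Reporter parasites carrying integrated firefly luciferase, in red cells at 2% hematocrit and 0.05% parasitemia final, kept at 37 C, 5% CO2; luminescence loss indicates inhibition.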
Large screens that a line does not name were inactive. Unless noted, the call rests on the fitted dose curve; in most records, active means well fitted inhibition curve with a large enough effect; inconclusive means small, poorly fitted or top-dose-only effect, or another doubt; inactive means no such curve, though single readings can be large or run the other way.

O=C(Cn1cnc2ccccc2c1=O)Nc1nnc(C2CC2)s1	Marburg entry inh inconclusive
C[C@@H]1CC=C[C@H]2[C@H]1C(=O)N(Cc1ccccc1)[C@H]2c1ccc(/C=C/c2ccccc2)cc1F	Pf growth 48h 10.4µM, Pf growth 96h inconclusive (no result: Marburg entry inh, LASV entry inh)
Cc1cccc(OCCSc2ncnc3nc[nH]c23)c1	HCV inh inconclusive
CCOC(=O)CN(C)Cc1cn[nH]c1-c1ccc2cc(OC)ccc2c1	Marburg entry inh inconclusive, LASV entry inh inconclusive, Pf growth 96h inconclusive
COc1ccccc1C(=O)NCC(c1cccs1)N1CCc2ccccc21 (stereo not drawn)	Marburg entry inh inconclusive, Pf growth 48h 12µM, HCV inh inconclusive, Pf growth 96h 3.7µM
Cc1sc2nc(SCC(=O)Nc3ccc(Cl)c(C(=O)O)c3)[nH]c(=O)c2c1C	Marburg entry inh 13µM, LASV entry inh inconclusive (no result: Pf growth 48h, Pf growth 96h)
Cc1ccc(-n2cc(CNCCc3cscn3)c(-c3ccc(F)cc3)n2)cc1	Marburg entry inh 13µM, LASV entry inh inconclusive, Pf growth 48h inconclusive, HCV inh inconclusive
O=[N+]([O-])c1ccc(SCc2c(F)cccc2Cl)nc1	Marburg entry inh inconclusive, HCMV antiviral -60.8
COc1cc(/C=N/O)ccc1OCc1ccc(Cl)cc1	none (no result: Marburg entry inh, LASV entry inh, HCV inh)
CCN1CCN(C(=O)CCc2nnc(CCc3ccccc3OC)o2)[C@@H](C)C1=O	Marburg entry inh inconclusive
COc1ccc(N2CCN(CC(=O)Nc3ccccc3C(=O)NC(C)c3ccccc3)CC2)cc1 (stereo not drawn)	none (no result: Marburg entry inh, LASV entry inh, Pf growth 48h, HCV inh, Pf growth 96h)
CC1(C(=O)NS(=O)(=O)c2ccc(F)cc2F)CCN1C(=O)Cc1ccc(-c2ccccc2)cc1 (stereo not drawn)	none (no result: Marburg entry inh, LASV entry inh, Pf growth 48h, HCV inh, Pf growth 96h)
COc1ccc(N=CC2=C(O)c3ccccc3C2=O)c(OC)c1	Marburg entry inh inconclusive, LASV entry inh 2.5µM, Pf growth 96h inconclusive
CCCCC(=O)N1CCc2cc(OC)c(OC)cc2C1COc1ccc(OC)cc1 (stereo not drawn)	HCMV antiviral -98.3 (no result: Marburg entry inh, Pf growth 48h, HCV inh, Pf growth 96h)
Cn1nc([N+](=O)[O-])nc1Sc1nnc(-c2ccccc2)o1	Marburg entry inh inconclusive, HCMV antiviral -90, Pf growth 96h inconclusive (no result: Pf growth 48h)
O=C(Cc1ccc(F)cc1)OCC(=O)N1CCN(S(=O)(=O)c2ccc(Cl)cc2)CC1	none
COc1ccc(/C=N/NC(=S)N[C@H]2CC3CCC2C3)cc1 (stereo partly drawn)	Pf growth 48h 4.1µM, HCMV antiviral inconclusive, Pf growth 96h 5.2µM
C=C1C/C(C)=C/CCc2cc(OS(=O)(=O)C(F)(F)F)ccc2-c2ccc(OC)c(OC)c21	none (no result: Marburg entry inh, LASV entry inh, Pf growth 48h, HCV inh, Pf growth 96h)
Cc1cccc(C)c1NC(=O)CSc1nc2ccccc2c(=O)[nH]1	HCV inh inconclusive, Pf growth 96h 0.41µM
COc1ccc(C2CC(c3ccccc3)=NN2S(=O)(=O)c2ccc(C)cc2)c(OC)c1 (stereo not drawn)	Marburg entry inh inconclusive, LASV entry inh inconclusive, Pf growth 48h inconclusive, HCMV antiviral -62.6, HCV inh inconclusive, Pf growth 96h 11.7µM
C=CCOC(=O)N[C@H](c1ccc(-c2ccccc2)cc1)[C@H](C)C=CCC(=O)OC	LASV entry inh inconclusive (no result: Pf growth 48h, HCMV antiviral, HCV inh, Pf growth 96h)
COc1ccc(-c2[nH]ncc2CN(CC2CCC(=O)N2)C(C)C)cc1F (stereo not drawn)	HCMV antiviral inconclusive, Pf growth 96h 8.3µM
COc1ccc(C2=NN(C(=O)c3ccco3)C(c3cc4ccccc4nc3Cl)C2)cc1 (stereo not drawn)	none (no result: Marburg entry inh, LASV entry inh, HCMV antiviral)
O=C(NNc1ccc(C(F)(F)F)cc1[N+](=O)[O-])c1ccc(NS(=O)(=O)c2ccc(F)cc2)cc1	Marburg entry inh inconclusive, LASV entry inh inconclusive, Pf growth 48h inconclusive, Pf growth 96h 8.3µM
O=C(OCc1cc(Cl)ccc1OC(F)F)c1ccc([N+](=O)[O-])o1	none (no result: Marburg entry inh, LASV entry inh, HCMV antiviral, HCV inh)
CC1(C(=O)NS(=O)(=O)c2ccc(F)cc2F)CCN1C(=O)c1ccccc1 (stereo not drawn)	none (no result: Marburg entry inh, LASV entry inh, Pf growth 48h, HCV inh, Pf growth 96h)
Nc1ccc(C(=O)N/N=C/c2ccc(N3CCOCC3)s2)cc1	none (no result: Marburg entry inh, LASV entry inh, Pf growth 48h, Pf growth 96h)
COc1ccc(Cl)cc1NC(=O)Nc1cccc([N+](=O)[O-])c1C	Marburg entry inh inconclusive, LASV entry inh inconclusive, Pf growth 48h inconclusive, HCV inh 16µM
FC(F)(F)c1cc(-c2cccs2)nc(-n2cc(Br)cn2)n1	HCV inh 11.2µM (no result: Pf growth 48h)
Cc1ccccc1C(=O)N1CCCN(C(=O)c2ccccc2C)CC1	Pf growth 96h inconclusive
Cc1csc(SCC(=O)c2cc(C)n(Cc3cccs3)c2C)n1	Marburg entry inh 0.501µM, LASV entry inh 0.794µM, HCMV antiviral -94.2, HCV inh 10µM (no result: Pf growth 96h)
O=C1C=C(O)c2cccc3cccc1c23	Pf growth 96h inconclusive
CCCN(CCC)S(=O)(=O)c1ccc(NC(=O)C2CCCO2)cc1 (stereo not drawn)	Marburg entry inh inconclusive, LASV entry inh inconclusive, Pf growth 48h inconclusive, Pf growth 96h 9.3µM
O=C(NC1CC2CCCC(C1)N2C(=O)Nc1ccccc1Cl)C1CC1 (stereo not drawn)	none
COc1ccc(C(C)C)cc1-c1cccc2nncn12	none (no result: Marburg entry inh, LASV entry inh, Pf growth 48h, HCV inh, Pf growth 96h)

Bioassay records as filed in PubChem.
